Values joined by “and” are separate entries in the source; they are usually repeats but may differ in a detail not shown here. Identical values can stand only once. Counter-ions that a name gives are not always drawn. Screen size: about 5,800 compounds; about 620 (11%) showed activity. For the sample, actives were picked, then their nearest neighbours and some compounds at random. Values without a mark were called inactive.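 The calls were made as follows: active = score above a cut-off or among the top three wells of a plate; in these data no inactive exceeds 0.85.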
System: primary human hepatic stellate cells (donor 1)
Assay: scaled lipid accumulation score (0 = DMSO-like, 1 = nortriptyline-like); higher = stronger HSC inactivation (lipid re-accumulation), active = hit call of the paper
Settings: 48 h
[1] = library stock concentration: 1 mM
[2] = library stock concentration: 80 uM
[3] = library stock concentration: 400 uM
[4] = library stock concentration: 2 mM
[5] = library stock concentration: 3.33 mM
[6] = library stock concentration: 10 mM

CCCCCCCCCCCC#CC#CC#CC#CC(=O)O [Eicosatetraynoic Acid]
scaled lipid accumulation score [1]: ≤ 0

COc1cc(OC)c(/C=C/S(=O)(=O)Cc2ccc(OC)c(NCC(=O)O)c2)c(OC)c1
scaled lipid accumulation score [2]: ≤ -0.016
scaled lipid accumulation score [3]: ≤ -0.016
scaled lipid accumulation score [4]: 0.096
scaled lipid accumulation score [5]: 0.068
scaled lipid accumulation score [6]: 0.138 and 0.063

CC(C)NCC(O)COc1ccc(CC(N)=O)cc1 (racemic) [(RS)-Atenolol]
scaled lipid accumulation score [6]: 0.043

COc1ccc2c(c1)C(=O)N(CCc1ccc(S(=O)(=O)NC(=O)NC3CCCCC3)cc1)C(=O)C2(C)C [Gliquidone]
scaled lipid accumulation score: ≤ 0

CN1CCC(NC(=O)c2cc(-c3c(O)cc(O)cc3Oc3ccc([N+](=O)[O-])cc3)on2)CC1
scaled lipid accumulation score [5]: 0.756

CN1CCC(NC(=O)C2=CC(=C3C(O)=CC(=O)C=C3Oc3ccc([N+](=O)[O-])cc3)ON2)CC1
scaled lipid accumulation score [6]: 0.976 (active)

CCCCCC=CCC=CCC=CCC=CCCCC(=O)OCC(O)CO (stereo unspecified) [1-Arachidonoyl Glycerol]
scaled lipid accumulation score [1]: 0.012

CCCCC/C=C\C[C@H](O)/C=C/C=C\C/C=C\CCCC(=O)O
scaled lipid accumulation score (library stock concentration: 100 uM): ≤ -0.021

Cc1cc2c(OCC(CNC(C)(C)C)OC(=O)c3ccccc3)cccc2[nH]1 (stereo unspecified) [Bopindolol malonate]
scaled lipid accumulation score (library stock concentration: 5.3 mM): ≤ -0.006

COc1cc(/C=C/C(=O)O)ccc1O [Ferulic Acid]
scaled lipid accumulation score [5]: ≤ 0
scaled lipid accumulation score [6]: ≤ 0

COc1cc(/C=C/C(N)=O)cc(OC)c1OC
scaled lipid accumulation score [6]: 0.006

COc1ccc(/C=C\c2cc(OC)c(OC)c(OC)c2)cc1O [Combrestatin A4]
scaled lipid accumulation score [1]: 0.237 (active)

COc1cc(/C=C/C(=O)O)ccc1O [Ferulic acid]
scaled lipid accumulation score [6]: ≤ 0

Nc1[nH]nc2nc3ccccc3nc12
scaled lipid accumulation score [6]: ≤ -0.006

CC(C)[C@H](N)C(=O)OCC(CO)OCn1cnc2c(=O)[nH]c(N)nc21 (stereo partly specified) [Valganciclovir HCl]
scaled lipid accumulation score [5]: ≤ 0
scaled lipid accumulation score [6]: 0.028

COC(=O)C(Cc1ccc(OCCn2c(=O)sc3cc(C(=O)c4ccccc4)ccc32)cc1)C(=O)OC
scaled lipid accumulation score [6]: ≤ 0

CCCCN(CC)c1nc(C)nc2c1c(C)cn2-c1c(C)cc(C)cc1C
scaled lipid accumulation score [6]: 0.047

Cc1ccc(NC(=O)c2ccc(CN3CCN(C)CC3)cc2)cc1Nc1nc(-c2cccnc2)cs1 [Masitinib (AB1010, Masivet) (0.4 mM)]
scaled lipid accumulation score [3]: 0.487

Cc1ccc(NC(=O)c2ccc(CN3CCN(C)CC3)cc2)cc1Nc1nc(-c2cccnc2)cs1 [Masitinib (AB1010)]
scaled lipid accumulation score [5]: 1.13 (active)
scaled lipid accumulation score [6]: 0.856 (active)

Cc1ccc(NC(=O)c2ccc(CN3CCN(C)CC3)cc2)cc1Nc1nc(-c2cccnc2)cs1 [Masitinib (AB1010, Masivet) (2 mM)]
scaled lipid accumulation score [4]: 1.37 (active)

Cc1ccc(NC(=O)c2ccc(CN3CCN(C)CC3)cc2)cc1Nc1nc(-c2cccnc2)cs1 [Masitinib] [listing 1 of 2 here]
scaled lipid accumulation score [6]: 1.07 (active)

Cc1ccc(NC(=O)c2ccc(CN3CCN(C)CC3)cc2)cc1Nc1nc(-c2cccnc2)cs1 [Masitinib] [listing 2 of 2 here]
scaled lipid accumulation score [2]: ≤ -0.009
scaled lipid accumulation score [3]: 0.153
scaled lipid accumulation score [4]: 0.121

Cc1cc(C)c(-c2csc(NC(=O)c3ccccc3)n2)c(C)c1
scaled lipid accumulation score [5]: ≤ -0.009
scaled lipid accumulation score [6]: 0.033

Cc1ccc(NC(=O)c2ccc(CN3CCN(C)CC3)cc2)cc1Nc1nc(-c2cccnc2)cs1 [Masitinib (AB1010, Masivet) (10 mM)]
scaled lipid accumulation score [6]: 0.755

Cc1ccc(-c2csc(NC(=O)c3ccccc3)n2)c(C)c1
scaled lipid accumulation score [5]: ≤ -0.009
scaled lipid accumulation score [6]: ≤ 0

CCCCCCCCCCCCCCCC(=O)C1=C(O)[C@@H](CO)OC1=O
scaled lipid accumulation score (library stock concentration: 13.6 mM): ≤ -0.012

CC1(C)[C@H]2CC[C@]1(CS(=O)(=O)O)C(=O)C2=Cc1ccc(C=C2C(=O)[C@@]3(CS(=O)(=O)O)CC[C@@H]2C3(C)C)cc1
scaled lipid accumulation score [6]: ≤ 0

O=C1NC(=O)/C(=C\c2cccc(C(F)(F)F)c2)S1 [PIM12 kinase inhibitor V]
scaled lipid accumulation score [2]: ≤ -0.001
scaled lipid accumulation score [3]: ≤ -0.001
scaled lipid accumulation score [4]: ≤ -0.001
scaled lipid accumulation score [6]: 0.011

CCCCCC(=O)CC[C@@H]1[C@@H](CCCCCCC(=O)O)[C@@H](O)C[C@H]1O [13,14-dihydro-15-keto Prostaglandin F1.alpha.]
scaled lipid accumulation score [1]: ≤ 0

O=[N+]([O-])c1cc(Cl)ccc1S(=O)(=O)N1CCN(Cc2ccccc2)CC1
scaled lipid accumulation score [6]: 0.048

CN(C)c1cnccn1
scaled lipid accumulation score [6]: ≤ 0

CCCCC[C@](C)(O)/C=C/[C@H]1[C@H](O)CC(=O)[C@@H]1C/C=C\CCCC(=O)O [15(S)-15-methyl Prostaglandin E2]
scaled lipid accumulation score [1]: ≤ 0

N#Cc1ccc2[nH]c(O)c(-c3ccc(CN4CCOCC4)cn3)c2c1
scaled lipid accumulation score [5]: 0.477
scaled lipid accumulation score [6]: 0.769

CCc1cc2c(cc1N1CCC(N3CCOCC3)CC1)C(C)(C)c1[nH]c3cc(C#N)ccc3c1C2=O [listing 1 of 2 here]
scaled lipid accumulation score [2]: ≤ -0.016
scaled lipid accumulation score [3]: ≤ -0.016
scaled lipid accumulation score [4]: 0.126

CCc1cc2c(cc1N1CCC(N3CCOCC3)CC1)C(C)(C)c1[nH]c3cc(C#N)ccc3c1C2=O [listing 2 of 2 here]
scaled lipid accumulation score [6]: 1.17 (active)

CC#CCOC(=O)C1=CCCN(C)C1 [Arecaidine but-2-ynyl ester tosylate]
scaled lipid accumulation score [6]: ≤ 0

CCOC(=O)[C@H](CCc1ccccc1)N[C@@H](C)C(=O)N1Cc2cc(OC)c(OC)cc2C[C@H]1C(=O)O [Moexipril HCl]
scaled lipid accumulation score [5]: ≤ 0
scaled lipid accumulation score [6]: ≤ 0

CCOC(=O)[C@H](CCc1ccccc1)N[C@@H](C)C(=O)N1Cc2cc(OC)c(OC)cc2C[C@H]1C(=O)O [Moexipril hydrochloride]
scaled lipid accumulation score [6]: 0.011

CO[C@H]1C[C@H](O[C@H]2[C@H](C)[C@@H](O[C@@H]3O[C@H](C)C[C@H](N(C)C)[C@H]3O)[C@@H](C)C[C@@]3(CO3)C(=O)[C@H](C)[C@@H](O)[C@@H](C)[C@@H](C)OC(=O)[C@@H]2C)O[C@@H](C)[C@@H]1O [Oleandomycin phosphate]
scaled lipid accumulation score: ≤ 0
scaled lipid accumulation score [6]: ≤ 0

CCCCCCCCCCCCCCCCOC[C@H](COP(=O)([O-])OCC[N+](C)(C)C)SC(=O)CCCCCC [Heptanoyl thio-PC]
scaled lipid accumulation score [1]: 0.071

Cn1cc(/C=C2\C(=O)Nc3cccnc32)c2ccccc21
scaled lipid accumulation score [3]: ≤ -0.005
scaled lipid accumulation score [4]: 0.002
scaled lipid accumulation score [6]: ≤ -0.001 and ≤ -0.005

Cn1cc(C2=C(c3cn(CCCSC(=N)N)c4ccccc34)C(=O)NC2=O)c2ccccc21 [Ro 31-8220 mesylate]
scaled lipid accumulation score [6]: ≤ -0.001

Cn1cc(C2=C(c3c4n(c5ccccc35)CCC(CN)C4)C(=O)NC2=O)c2ccccc21 (stereo unspecified) [Bisindoylmaleimide X HCl salt (Ro 31-8425) (0.4 mM)]
scaled lipid accumulation score [3]: 0.132

Cn1cc(C2=C(c3c4n(c5ccccc35)CCC(CN)C4)C(=O)NC2=O)c2ccccc21 (stereo unspecified) [Bisindoylmaleimide X HCl salt (Ro 31-8425) (2 mM)]
scaled lipid accumulation score [4]: ≤ 0

Cn1cc(C2=C(c3ccc(Cl)cc3Cl)C(=O)NC2=O)c2ccccc21 [listing 1 of 5 here]
scaled lipid accumulation score [6]: 1.37 (active)

NCCCn1cc(C2=C(c3c[nH]c4ccccc34)C(=O)NC2=O)c2ccccc21 [Bisindolylmaleimide III, Hydrochloride]
scaled lipid accumulation score [5]: ≤ 0

Cn1cc(C2=C(c3c4n(c5ccccc35)CCC(CN)C4)C(=O)NC2=O)c2ccccc21 (stereo unspecified) [Bisindoylmaleimide X  HCl salt (Ro 31-8425) (10 mM)]
scaled lipid accumulation score [6]: ≤ -0.005

Cn1cc(C2=C(c3cn(CCCSC(=N)N)c4ccccc34)C(=O)NC2=O)c2ccccc21 [Bisindolylmaleimide IX (mesylate)]
scaled lipid accumulation score [1]: ≤ 0

Cn1cc(C2=C(c3ccc(Cl)cc3Cl)C(=O)NC2=O)c2ccccc21 [listing 2 of 5 here]
scaled lipid accumulation score [2]: 0.035
scaled lipid accumulation score [3]: ≤ -0.009 and 0.379
scaled lipid accumulation score [4]: 0.225
scaled lipid accumulation score [5]: 0.555
scaled lipid accumulation score [6]: 0.564

Cn1cc(C2=C(c3cn(CCCSC(=N)N)c4ccccc34)C(=O)NC2=O)c2ccccc21
scaled lipid accumulation score [2]: 0.068
scaled lipid accumulation score [3]: 0.267
scaled lipid accumulation score [4]: ≤ 0
scaled lipid accumulation score [5]: ≤ 0
scaled lipid accumulation score [6]: 0.848
scaled lipid accumulation score (library stock concentration: 10.9 mM): 0.832

Cn1cc(C2=C(c3cn(CCCSC(=N)N)c4ccccc34)C(=O)NC2=O)c2ccccc21 [Ro 31-8220 Mesylate]
scaled lipid accumulation score [5]: ≤ -0.009
scaled lipid accumulation score [6]: 0.514

O=C1NC(=O)C(c2cn(CCCO)c3ncccc23)=C1c1cnccn1 [GSK-3b Inhibitor XI]
scaled lipid accumulation score [5]: 0.065

Cn1cc(C2=C(c3ccc(Cl)cc3Cl)C(=O)NC2=O)c2ccccc21 [listing 3 of 5 here]
scaled lipid accumulation score [6]: 1.22 (active)

Cn1cc(C2=C(c3ccc(Cl)cc3Cl)C(=O)NC2=O)c2ccccc21 [listing 4 of 5 here]
scaled lipid accumulation score [6]: 1.03 (active)

CCCCn1c2ccc(O)cc2c2c3c(c(-c4ccccc4Cl)cc21)C(=O)NC3=O [Wee1 Inhibitor II]
scaled lipid accumulation score [5]: ≤ 0

Cn1cc(C2=C(c3ccc(Cl)cc3Cl)C(=O)NC2=O)c2ccccc21 [listing 5 of 5 here]
scaled lipid accumulation score [4]: 1.13 (active)
scaled lipid accumulation score [6]: 1.17 (active)

Cn1cc(C2=C(c3cn(CCCN)c4ccccc34)C(=O)NC2=O)c2ccccc21 [Bisindolylmaleimide VIII (acetate)]
scaled lipid accumulation score [1]: ≤ 0

CCCCCCCCCCCCCCCC(=O)OCC [Palmitic Acid ethyl ester]
scaled lipid accumulation score [1]: ≤ 0

C[N+]1(C)C[C@H](O)C[C@H]1C(=O)[O-] [Betonicine]
scaled lipid accumulation score: ≤ 0

From the supplement of paper PMC9135407
